PubChem BioAssay AID2562 (National Center for Advancing Translational Sciences (NCATS), 2010)
Results filed as inconclusive are left out. Calls of active or inactive are those of the source. Calls follow the shape of the dose curve; as a rule, active = well fitted curve in the direction sought with a large enough effect; inconclusive = small, poorly fitted or top-dose-only effect, or effect the other way, or another doubt; inactive = no such curve, though single readings can be large or run the other way.

What follows are compounds tested against Pyruvate kinase PKLR (Homo sapiens) (UniProt P30613) (assay: Secondary LDH Assay for Activators of Human Reticulocyte Pyruvate Kinase: for Probe SAR). Conditions: purified hPK-R, LDH-coupled NADH fluorescence kinetic; series mostly up to 58.4 µM; activity change, positive = activation: at the top concentration.
From the text: NIH Chemical Genomics Center [NCGC] Wael M. Rabeh, Lyudmila Nedyalkova and Hee-Wan Park [Structural Genomics Consortium, 100 College St. Toronto, Ontario, Canada] NCGC Assay Overview: Human pyruvate kinase reticulocyte (hPK-R) enzyme was supplied as a highly purified (>95% pure) preparation from Structural Genomics Consortium in Toronto (Ontario, Canada) and a secondary assay was used to evaluate compounds. This assay couples the formation of pyruvate from hPK-R using lactate dehydrogenase (LDH) and NADH. The depletion of NADH is followed in a fluorescent-based kinetic assay that follows the formation of pyruvate to lactate, as catalyzed LDH. Pyruvate kinase substrates, PEP and ADP, were present in the assay at 0.1 mM and 4 mM respectively. In this kinetic assay initial rates were determined by following the fluorescence of NADH depletion.
NCGC Assay Protocol Summary: Three uL of substrate mix (final concentration, 50 mM Tris-Cl pH 8.0, 200 mM KCl, 15 mM MgCl2, 0.1 mM PEP, 4.0 mM ADP, and 0.2 mM NADH) was dispensed into black-solid 1536 well plates. 23 nL of compounds were delivered by a pin tool and 1 uL of enzyme mix (final concentrations, 10 nM hPK-R and 1 uM of LDH) was added. Plates were immediately placed in ViewLux (Perkin Elmer) and NADH fluorescence was determined at 30 second exposure intervals for between 3 and 6 minutes. Data were normalized to the uninhibited and EC100 activation using known activators such as fructose-bis-phosphate.

Sequence of Pyruvate kinase PKLR (Homo sapiens) (P30613 whole entry, looked up): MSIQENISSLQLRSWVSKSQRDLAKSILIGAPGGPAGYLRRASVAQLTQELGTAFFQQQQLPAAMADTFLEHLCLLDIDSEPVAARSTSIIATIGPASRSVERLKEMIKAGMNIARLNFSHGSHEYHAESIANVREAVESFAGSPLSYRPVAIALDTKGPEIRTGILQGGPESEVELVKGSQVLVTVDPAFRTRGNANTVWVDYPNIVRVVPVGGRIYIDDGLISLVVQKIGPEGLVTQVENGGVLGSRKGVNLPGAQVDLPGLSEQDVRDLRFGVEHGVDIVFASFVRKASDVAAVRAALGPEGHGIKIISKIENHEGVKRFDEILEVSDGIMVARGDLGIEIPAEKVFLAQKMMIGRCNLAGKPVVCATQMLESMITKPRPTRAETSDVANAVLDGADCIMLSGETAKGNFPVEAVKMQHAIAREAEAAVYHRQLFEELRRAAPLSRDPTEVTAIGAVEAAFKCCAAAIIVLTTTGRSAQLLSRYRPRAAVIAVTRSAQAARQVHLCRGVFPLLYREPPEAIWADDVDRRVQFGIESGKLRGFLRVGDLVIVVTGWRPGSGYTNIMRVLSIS

SMILES	activity change, positive = activation	Potency
O=C1CCc2cc(S(=O)(=O)Nc3ccncc3)ccc2N1	12.1% (inactive)	
Nc1cccc(S(=O)(=O)N2CCCN(S(=O)(=O)c3ccc4c(c3)OCCO4)CC2)c1	25.1% (inactive)	
CSc1cc2c(s1)c1cnn(Cc3cccc(O)c3)c(=O)c1n2C		259 nM (active)
CC(=O)N1CCc2cc(S(=O)(=O)Nc3ccc(C)c(C)c3)ccc21	15.7% (inactive)	
Cc1cccc(NS(=O)(=O)c2ccc3c(c2)CCC(=O)N3)c1	3.22% (inactive)	
O=C1CCc2cc(S(=O)(=O)Nc3ccc4ccccc4c3)ccc2N1	14.7% (inactive)	
Cc1ccc(NS(=O)(=O)c2cc3c(cc2-c2ccccc2)NC(=O)CO3)cc1C	-2.67% (inactive)	
COc1ccc(S(=O)(=O)Nc2ccc(C)c(C)c2)cc1	16.3% (inactive)	
Cc1ccc(NS(=O)(=O)c2cccc(Cl)c2)cc1C	14.8% (inactive)	
Cc1ccc2nc(-c3ccc(C)o3)c(NC3CCCC3)n2c1	-15.8% (inactive)	
O=C1c2ccccc2C(=O)N1C1CCCCC1	-3.06% (inactive)	
COc1cc(F)c(S(=O)(=O)N2CCCN(S(=O)(=O)c3cccc(N)c3)CC2)c(F)c1	14.3% (inactive)	
O=S(=O)(c1ccc2c(c1)OCCO2)N1CCN(S(=O)(=O)c2c(F)cccc2F)CC1	-1.4% (inactive)	
O=C1c2ccccc2C(=O)N1Cc1ccccn1	-3.89% (inactive)	
COc1ccc(OC2=NS(=O)(=O)c3ccccc32)cc1	12.6% (inactive)	
Cc1ccc(NS(=O)(=O)c2ccc3c(c2)CCC(C)(C)O3)cc1C	7.9% (inactive)	
O=C1c2ccccc2C(=O)N1c1cccc(O)c1	10.1% (inactive)	
Cc1ccc(NS(=O)(=O)c2cc3c(cc2-c2cn[nH]c2)NC(=O)CO3)cc1C	20.6% (inactive)	
Cc1ccc(NS(=O)(=O)c2cc3c(cc2N(C)C)NC(=O)CC3)cc1C	5.45% (inactive)	
Cc1ccccc1NS(=O)(=O)c1ccc2c(c1)CCC(=O)N2	4.32% (inactive)	

SMILES	activity change, positive = activation	Potency
Cc1ccc(NS(=O)(=O)c2ccc3c(c2)CCN(C(=O)C(F)(F)F)C3)cc1C	12.5% (inactive)	
Cc1ccc(NS(=O)(=O)c2cccc(C(=O)O)c2)cc1C	12.2% (inactive)	
O=C1c2ccccc2C(=O)N1c1cccc(Cl)c1	-6.91% (inactive)	
Cc1ccc(OC2=NS(=O)(=O)c3ccccc32)cc1	6.1% (inactive)	
O=C1CCc2cc(S(=O)(=O)Nc3cccnc3)ccc2N1	-0.0937% (inactive)	
Cc1cccc(OC2=NS(=O)(=O)c3ccccc32)c1	4.25% (inactive)	
CSc1cc2c(s1)c1cnn(Cc3cccc(N)c3)c(=O)c1n2C	21.1% (inactive)	
COc1ccccc1OC1=NS(=O)(=O)c2ccccc21	7.5% (inactive)	
Cc1cc(N2C(=O)c3ccccc3C2=O)n[nH]1	7.37% (inactive)	
O=C1CCc2cc(S(=O)(=O)Nc3cccc(-c4ccccc4)c3)ccc2N1	0.369% (inactive)	
Cc1ccc(NS(=O)(=O)c2ccc(F)cc2)cc1C	18.4% (inactive)	
O=C1c2ccccc2C(=O)N1c1cccc(=O)[nH]1	16.3% (inactive)	
Cc1ccc(NS(=O)(=O)c2cccc(F)c2)cc1C	3.69% (inactive)	
O=C1c2ccccc2C(=O)N1c1ccccn1	-1.61% (inactive)	
Cc1cc2c(s1)c1cnn(Cc3ccccc3F)c(=O)c1n2C	10.6% (inactive)	
O=C1CCc2cc(S(=O)(=O)NCc3ccccc3)ccc2N1	1.98% (inactive)	
Nc1cc(S(=O)(=O)N2CCN(S(=O)(=O)c3ccc4c(c3)OCCO4)CC2)ccn1	-4.54% (inactive)	
Cc1ccccc1OC1=NS(=O)(=O)c2ccccc21	4.32% (inactive)	
Cc1ccc(NS(=O)(=O)c2cc3c(cc2/C=C/c2ccccc2)NC(=O)CO3)cc1C	7.5% (inactive)	
Cc1ccc(NS(=O)(=O)c2ccc3c(c2)CCC(=O)N3)cc1C	15.6% (inactive)	
